From PubChem
A selection: hits, their analogues and other compounds. The true share with any hit is near 6.7%.
C diff growth: blocks growth of Clostridium difficile; 86,000 compounds, 0.25% hits; growth activity, negative = inhibition, % at 16 µg/mL (by protocol); Clostridium difficile clinical isolate growth, OD600, 24 h; hits give low values; AID 1259249;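 active = mean growth activity at or below -80% and every replicate also at or below -80%; inconclusive = mean at or below -80% but some replicate above -80%; inactive = mean growth activity above -80%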;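 note: 0% = DMSO wells and -100% = levofloxacin 16 µg/mL wells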
T cruzi growth-1: T. cruzi proliferation inhibition. inhibition, % at 8.34 µM. AID 624255. T. cruzi beta-gal in NIH3T3, GalScreen luminescence, 90 h. 77,000 compounds, 5.9% hits;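 active = mean inhibition above about 93%, with at least 55% of replicates each passing it, limit read from the data, passing the limit was not always enough; inconclusive = only one of those two conditions holds; inactive = neither condition holds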
Pf Dd2 inh: P. falciparum Dd2 growth inhibition | SYBR Green, 72 h; hits give low values | activity change, % at 10 µM | 94,000 compounds, 2.3% hits; in the data active = activity change below about -80%; inconclusive = no clear call, values can overlap the other calls
T cruzi growth-2: Trypanosoma cruzi proliferation inhibition. shares compounds with T cruzi growth-1. T. cruzi beta-gal in NIH3T3, GalScreen luminescence, 90 h. inhibition, % at 8.35 µM. 5,600 compounds, 72% hits. AID 651739;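 active = mean replicate inhibition above about 95% and at least 55% of replicates individually reaching it, limit read from the data; inconclusive = only one of the two criteria is met; inactive = neither criterion is met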
T cruzi growth-3: inhibitors of T. cruzi proliferation | shares compounds with T cruzi growth-1 | T. cruzi beta-gal in NIH3T3, GalScreen luminescence, 90 h | inhibition, % at 2.09 µM | 5,600 compounds, 21% hits | AID 651740;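 active = mean inhibition above about 95%, with at least 55% of replicates also reaching it, limit read from the data; inconclusive = meets just one of the two conditions; inactive = meets neither condition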;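 note: plate controls were neutral control median for no effect and positive control median for full effect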
3T3 cytotox: kills mouse NIH/3T3 fibroblasts; NIH/3T3 viability, CellTiter-Glo ATP luminescence, 90 h; shares compounds with T cruzi growth-1; 5,600 compounds, 14% hits; cytotoxicity (signal decrease), % at 8.35 µM;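 active = mean signal decrease across replicates above about 35% based on untreated-well scatter, with enough replicates individually passing, limit read from the data; inconclusive = no rule stated though some were filed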;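 note: 0% = median of neutral control wells and 100% = median of positive control wells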
NIH3T3 tox 2: NIH/3T3 (mouse) viability loss. NIH/3T3 viability, CellTiter-Glo ATP luminescence, 90 h. 5,600 compounds, 56% hits. shares compounds with T cruzi growth-1. inhibition, % at 24.9 µM;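 active = mean loss of cell viability signal at or above a set limit, and enough replicates individually reaching it; inconclusive = meets only the mean limit or only the replicate share; inactive = meets neither condition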;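 note: 0% = median of neutral control wells and 100% = median of positive control wells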
An asterisk follows results filed as active.

`CCS(=O)(=O)N(C)C[C@@H]1N[C@H](CO)[C@@H]1c1ccc(C2=CCCCC2)cc1` gave C diff growth -2 and Pf Dd2 inh -53.
Screening C[C@H](CO)N1C[C@H](C)[C@H](CN(C)Cc2ccc(Oc3ccccc3)cc2)Oc2c(NC(=O)Nc3ccc4c(c3)OCO4)cccc2C1=O returned C diff growth -2, T cruzi growth-1 88 and Pf Dd2 inh -13.
For COc1ccc(S(=O)(=O)N(C)C[C@@H]2OCCCC[C@@H](C)Oc3ccc(NC(=O)Nc4ccc(F)cc4)cc3C(=O)N([C@H](C)CO)C[C@@H]2C)cc1 the results were C diff growth 8, T cruzi growth-1 52 and Pf Dd2 inh -80.
O=C(C[C@@H]1CC[C@@H]2[C@H](COC[C@H](O)CN2S(=O)(=O)c2ccc(F)cc2)O1)N[C@H]1CCN(Cc2ccccc2)C1 was read as C diff growth 1, T cruzi growth-1 22 and Pf Dd2 inh -12.
Cc1ccccc1-c1cnc2c(c1)C(=O)N([C@H](C)CO)C[C@H](C)[C@H](CN(C)C(=O)CC1CC1)O2 was read as C diff growth 2 and Pf Dd2 inh 22.
O=C(Nc1ccccc1F)N1CCCCN2[C@H](C1)[C@@H](c1ccc(-c3cccnc3)cc1)[C@@H]2CO was read as C diff growth -6, T cruzi growth-1 71 and Pf Dd2 inh 11.
For CN1c2ccc(-c3cccc(F)c3)cc2[C@@H]2[C@@H](CCN2C(=O)Cc2cccnc2)[C@@H]1CO the results were C diff growth 2, T cruzi growth-1 73 and Pf Dd2 inh 8.
Screening O=C(C[C@H]1CC[C@@H]2[C@H](COC[C@@H](O)CN2S(=O)(=O)c2ccc(F)cc2)O1)NCCN1CCCCC1 returned T cruzi growth-1 114*, Pf Dd2 inh -28, T cruzi growth-2 16, T cruzi growth-3 -28, 3T3 cytotox -10 and NIH3T3 tox 2 -19.
OC[C@@H]1[C@@H](c2ccc(-c3ccccc3F)cc2)[C@H]2CN(Cc3ccncc3)CCCCN12 was read as C diff growth -4, T cruzi growth-1 104*, Pf Dd2 inh -46, T cruzi growth-2 83, T cruzi growth-3 48, 3T3 cytotox 29 and NIH3T3 tox 2 81*.
Screening O=S(=O)(N[C@H]1CC[C@H](CCn2cc(-c3cccc(F)c3)nn2)O[C@H]1CO)c1ccc(F)cc1 returned C diff growth -6.
`COc1ccccc1S(=O)(=O)N(C)C[C@H]1Oc2ncc(-c3ccc(C)cc3)cc2C(=O)N([C@H](C)CO)C[C@@H]1C` gave C diff growth 18, T cruzi growth-1 99*, Pf Dd2 inh -39, T cruzi growth-2 99*, T cruzi growth-3 71, 3T3 cytotox 64* and NIH3T3 tox 2 37*.
`C[C@@H]1CCCCO[C@H](CN(C)C(=O)NC2CCCCC2)[C@@H](C)CN([C@H](C)CO)C(=O)c2cc(NC(=O)Nc3cccc4ccccc34)ccc2O1` gave C diff growth -5, T cruzi growth-1 104*, Pf Dd2 inh -35, T cruzi growth-2 109*, T cruzi growth-3 30, 3T3 cytotox -21 and NIH3T3 tox 2 -15.
C[C@@H]1CCCCO[C@@H](CN(C)CC2CC2)[C@H](C)CN([C@H](C)CO)C(=O)c2cc(NC(=O)Nc3ccc(F)cc3)ccc2O1 was read as C diff growth 3, T cruzi growth-1 83 and Pf Dd2 inh 12.
CCCNC(=O)N1CC2(CN(C(=O)CN(C)C)C2)c2c(n(C)c3cc(OC)ccc23)[C@H]1CO was read as C diff growth 3 and Pf Dd2 inh 33.
Screening COc1ccccc1NC(=O)N[C@H]1CC[C@H](CCn2cc(-c3ccccc3OC)nn2)O[C@@H]1CO returned C diff growth 7, T cruzi growth-1 149*, Pf Dd2 inh 27, T cruzi growth-2 20, T cruzi growth-3 22, 3T3 cytotox 1 and NIH3T3 tox 2 inconclusive.
`COc1cccc(S(=O)(=O)N2CCCCN3[C@@H](CO)[C@H](c4ccc(-c5cccnc5)cc4)[C@@H]3C2)c1` gave C diff growth -8, T cruzi growth-1 107*, Pf Dd2 inh 4, T cruzi growth-2 100*, T cruzi growth-3 43, 3T3 cytotox inconclusive and NIH3T3 tox 2 38*.
For C[C@@H]1CN([C@@H](C)CO)C(=O)c2cccc(NC(=O)Nc3ccc4c(c3)OCO4)c2O[C@H]1CN(C)Cc1ccc(C(=O)Nc2ccccc2N)cc1 the results were T cruzi growth-1 115*, Pf Dd2 inh -85*, T cruzi growth-2 110*, T cruzi growth-3 inconclusive, 3T3 cytotox 16 and NIH3T3 tox 2 30*.
`COc1ccccc1C#Cc1cnc2c(c1)C(=O)N([C@@H](C)CO)C[C@@H](C)[C@@H](CN(C)C(=O)CC1CC1)O2` gave C diff growth 4, T cruzi growth-1 59 and Pf Dd2 inh -39.
Cc1noc(C)c1S(=O)(=O)N(C)C[C@@H]1OCCCC[C@H](C)Oc2ccc(NC(=O)Nc3cccc4ccccc34)cc2C(=O)N([C@H](C)CO)C[C@@H]1C was read as C diff growth -3, T cruzi growth-1 109*, Pf Dd2 inh -20, T cruzi growth-2 98*, T cruzi growth-3 -37, 3T3 cytotox 74* and NIH3T3 tox 2 77*.
Screening N#C[C@H]1[C@H](c2ccc(C#CCC3CCCC3)cc2)[C@@H](CO)N1C(=O)CN1CCOCC1 returned C diff growth -4, T cruzi growth-1 83 and Pf Dd2 inh -31.
Screening COCC#Cc1ccc([C@H]2[C@@H](CO)N3CCCCN(S(=O)(=O)c4cccc(OC)c4)C[C@H]23)cc1 returned C diff growth 17, T cruzi growth-1 92 and Pf Dd2 inh -63.
OC[C@H]1[C@@H](c2ccc(-c3ccncc3)cc2)[C@@H]2CN(Cc3ccccn3)CCCCN12 was read as C diff growth -3, T cruzi growth-1 39 and Pf Dd2 inh 5.
`C[C@@H]1CCCCO[C@H](CN(C)C(=O)CCCN(C)C)[C@@H](C)CN([C@@H](C)CO)C(=O)c2cc(NC(=O)c3ccccc3)ccc2O1` gave C diff growth -5, T cruzi growth-1 46 and Pf Dd2 inh 16.
C[C@@H]1CN([C@@H](C)CO)C(=O)c2cc(NC(=O)Nc3ccc(F)cc3)ccc2O[C@@H](C)CCCCO[C@@H]1CN(C)S(=O)(=O)c1cccs1 was read as C diff growth -3, T cruzi growth-1 -51 and Pf Dd2 inh -71.
CC(C)NC(=O)Nc1ccc2c(c1)C(=O)N([C@@H](C)CO)C[C@@H](C)[C@H](CN(C)C(=O)Nc1ccc(C(F)(F)F)cc1)OCCCC[C@@H](C)O2 was read as C diff growth 0, T cruzi growth-1 102*, Pf Dd2 inh -29, T cruzi growth-2 102*, T cruzi growth-3 9, 3T3 cytotox 14 and NIH3T3 tox 2 7.
